Source: PubChem (National Center for Advancing Translational Sciences (NCATS))
IL-2 act: IL-2 activation; IL-2 activation reporter assay, cell-based qHTS; stimulated with anti-CD3/CD4/CD28 beads; in transgenic mouse T cells; activation, % (series mostly up to about 46 µM); 0.065% of 360,000 active; AID 652025; in the data active = activation above about 50%; inconclusive = mostly about 30% to 49%; note: 0% is about no effect
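Using fluorescent plate cytometry, EGFP and DsRed are detected in transgenic mouse T cells stimulated 18 h at 37 degrees C with antibody-coated beads after 60 min compound pretreatment.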
PKM2 activator: activators of human pyruvate kinase M2 | 0.34% of 260,000 active | P14618 | Potency, µM (series often up to 57.5 µM), for inactives: at the top dose activation, actives largely listed as activators | purified PKM2, Kinase-Glo ATP luminescence, activation; response scale: 0% is enzyme alone, no compound; note: potency is the fitted concentration of half-maximal effect; % is set by controls: 0 for no effect and ±100 for the full control effect; nearly all actives have a fitted effect of over 55% in size
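Purified hPK-M2 (>95%) run at intermediate activity with 0.1 mM ADP and 0.5 mM PEP in 50 mM imidazole pH 7.2, KCl, MgCl2; 1 h room temperature. ATP formed read by Kinase-Glo luminescence; normalized to uninhibited and no-enzyme controls.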
Vif-APOBEC3F blk: Vif-A3F binding inhibition; 0.2% of 390,000 active; HeLa A3F-eYFP + Vif (tagged APOBEC3F with the HIV-1 protein that degrades it), YFP fluorescence increase; Potency, µM (series often up to 46.1 µM), for inactives: at the highest dose activity, negative = active; AID 602313; note: potency is the fitted concentration of half-maximal effect; % of control where 0% means no effect; nearly all actives have a fitted effect of over 65% in size
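Fluorescence increase (Ex 488/Em 500-530) after overnight compound treatment at 37 deg C flags inhibition of Vif-driven A3F-eYFP loss in stable HeLa A3F-eYFP/Vif cells seeded overnight beforehand.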
GCN5L2 inh: blocks human GCN5L2 histone acetyltransferase; Q92830; GCN5L2 HAT assay, ThioGlo1 CoA-SH fluorescence; Potency, µM (series often up to 58.9 µM), for the others: top-dose activity change, negative = inhibition, usual class: inhibitors; 0.21% of 390,000 active; note: potency is the fitted concentration of half-maximal effect; % is set by controls: 0 for no effect and ±100 for the full control effect
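GCN5L2 (20 nM) in 50mM HEPES pH 7.5, 0.1mM EDTA, 0.01% Tween-20 preincubated 15 min with compounds at room temperature. Reaction started with H3(1-25) 75uM, acetyl-CoA 70uM, ThioGlo1 50uM; CoA-thiol fluorescence (Ex340/Em540) read at 0 and 20 min.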
Vif-A3G inh: blocks the Vif interaction with human APOBEC3G; HeLa A3G-eYFP + Vif (tagged APOBEC3G with the HIV-1 protein that degrades it), YFP fluorescence, overnight; Potency, µM (highest dose often 46.1 µM), for the others: at the top dose activity, negative = active, most hits filed as inhibitors; 0.076% of 410,000 active; AID 602310; note: potency is the fitted concentration of half-maximal effect; % is set by controls: 0 for no effect and ±100 for the full control effect; nearly all actives have a fitted effect of over 60% in size
Target sequence (Q9HC16 whole entry, looked up): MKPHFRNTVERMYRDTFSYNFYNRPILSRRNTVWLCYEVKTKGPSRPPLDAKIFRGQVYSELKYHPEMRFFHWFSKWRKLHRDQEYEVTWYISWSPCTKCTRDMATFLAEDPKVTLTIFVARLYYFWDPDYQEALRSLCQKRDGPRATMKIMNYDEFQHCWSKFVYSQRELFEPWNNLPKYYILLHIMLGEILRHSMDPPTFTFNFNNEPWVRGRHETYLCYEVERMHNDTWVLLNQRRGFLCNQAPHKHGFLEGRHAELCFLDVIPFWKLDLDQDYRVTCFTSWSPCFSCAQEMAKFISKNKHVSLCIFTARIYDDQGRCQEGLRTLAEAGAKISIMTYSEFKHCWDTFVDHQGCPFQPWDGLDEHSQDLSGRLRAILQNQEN
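HeLa cells stably expressing Vif and C-terminally eYFP-tagged A3G, seeded overnight at 37 deg C, then exposed to compound by pintool overnight at 37 deg C. Rise in yellow fluorescence (Ex 488/Em 500-530, Acumen) marks blocked Vif-driven A3G degradation.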
GoLoco inh red: RGS12 GoLoco-Gai1 interaction inhibition. Gai1:RGS12 GoLoco peptide FP, rhodamine, 10 min. Potency, µM (doses to about 61.6 µM), for the others: at the highest dose activity, negative = inhibition, usual class: inhibitors. 0.44% of 230,000 active; active = well fitted inhibition curve with a large enough effect, not every such curve was filed as active; inactive = no such curve, though single readings can be large or run the other way; note: potency is the fitted concentration of half-maximal effect; % is set by controls: 0 for no effect and ±100 for the full control effect; nearly all actives have a fitted effect of over 30% in size
Active calls of the source: *; ? = inconclusive; / = no result given; ! = not confirmed by another sample; [ ] = remark or other dose. Shown are actives, neighbours in structure and some others; about 0.77% of the full set was active somewhere. Unless noted, calls come from the whole dose curve; as a rule, active = well fitted curve in the direction sought with a large enough effect; inconclusive = small, poorly fitted or top-dose-only effect, or another doubt; inactive = no such curve, though single readings can be large; an effect the other way counts as inactive or inconclusive.

SMILES | IL-2 act | PKM2 activator | Vif-APOBEC3F blk | GCN5L2 inh | Vif-A3G inh | GoLoco inh red
O=C(O)c1ccc2c3c(ncnc13)-c1ccccc1C2=O | 0 | -3% | -14% | -12% | -24% | 18µM*
COn1cnnc1-c1ccccc1 | 0 | 1% | 1% | ? | 1% | 8.9µM*
CCCCN1C(=O)N(C)C2NC(=O)NC21 (centres undefined) | 0 | -2% | -3% | -1% | -5% | 2%
Cn1ccc(-c2ccccc2)n1 | 0 | 0% | 0% | -1% | 3% | 6%
CC1(C)Cc2ccccc2C2CC(O)C(=O)N21 (centres undefined) | 0 | -1% | 25µM* | -4% | ? | -9%
N#CCCn1c(SCC(=O)NCC2CCCO2)nc2ccccc21 (centres undefined) | 1 | 20µM* | / | -1% | 1% | 17%
OC[C@@H]1[C@@H](c2ccc(Cl)cc2)C(c2ccccc2)=NN1c1ccccc1 | -1 | / | 13% | ? | ? | 22%[88.7 µM]
O=C(NCCc1cccs1)C1CC(c2ccc([N+](=O)[O-])cc2)=NO1 (centres undefined) | 0 | -12% | 1% | -6% | 1% | -16%
O=C(/C=C/c1ccccc1)Nc1scc(-c2ccccc2)c1C(=O)O | 5 | -5% | -5% | 2% | -1% | 16%
O=C1S/C(=C\c2ccc(N3CCOCC3)o2)C(=O)N1Cc1ccc(F)cc1 | 8 | 2µM* | ? | ? | ? | 14%
Cc1cc2nnc(SCc3ccc4c(c3)OCO4)n2c2ccccc12 | 1 | / | 13% | / | 1% | /
Cc1cc(/C=C2\SC(=S)N(C)C2=O)c(C)n1-c1ccccc1O | -5 | / | 11µM* | / | ? | /
COc1cc(/C=C/c2nc(C#N)c(NCCc3ccccc3)o2)cc(OC)c1OC | / | / | -11% | -7% | -9% | /
Cc1c(C(=O)O)cnc2cc(-c3ccc(Cl)cc3)nn12 | -2 | -7% | 4% | 0% | 0% | 8%
C=CC[C@@H](CC(=O)NCCO)C(=O)N[C@@H](COC(=O)[C@@H](CC=C)Cc1ccc(F)cc1)Cc1ccccc1 | -4 | / | 0% | -2% | -15% | /
COc1ccc(C(=O)N/N=C/c2ccc(N3CCOCC3)s2)cc1OC | 0 | / | -8% | -5% | 2% | /
CN1/C(=C/C=C(C#N)C#N)C(C)(C)c2ccccc21 | 115* | -2% | ? | -2% | -30% | 273%
Cc1ccc2nc(/C(C#N)=C/c3ccc(-c4cccc(Cl)c4)o3)[nH]c2c1 | / | / | 3.2µM* | -8% | 7.9µM* | /
Cc1ccc(CN(C)C(=O)C2CCCN2C(=O)c2cccs2)o1 (centres undefined) | 1 | 14µM* | -6% | -1% | 1% | -25%
NC(C(=O)O)c1ccc(O)cc1 (centres undefined) | / | / | / | 1% | / | /
CC(=O)c1c(C)[nH]c(C(=O)Nc2cccc(S(=O)(=O)N(C)C)c2)c1C | -4 | ? | 7% | -15% | 1% | 8%
O=C(Nc1ccc2nc(-c3ccco3)c(-c3ccco3)nc2c1)N1CCN(c2ccccn2)CC1 | -2 | ? | -9% | 10µM* | 3% | 7%
O=S(=O)(c1ccc(-c2nnc(SCc3nnc(-c4ccccc4)o3)o2)cc1)N1CCCC1 | -2 | -1% | -3% | -3% | 7% | 0%
CCCCCCCCCCCCC/C=C/[C@@H](O)[C@@H](N)COP(=O)(O)O | / | / | / | 13% | / | 22µM*!
O=C(Nc1ccc2oc(-c3cccnc3)nc2c1)c1ccc(-c2ccc(OC(F)(F)F)cc2)o1 | / | / | 1% | 4% | 3% | /
N#CC(=Cc1ccccn1)c1nc(-c2ccc(Cl)cc2)cs1 | -2 | / | ? | / | 5.6µM* | /
O=C(Nc1ccc(F)c(Cl)c1)c1csc(COCCO)n1 | 1 | / | / | / | -2% | /
Cc1ccc(CNC(=O)C2c3ccccc3C(=O)N3CCc4ccccc4C23)o1 (centres undefined) | -2 | 10µM* | -2% | -6% | -6% | -12%
Cc1ccc2c(c1)C1C=CCC1C(C(=O)O)N2 (centres undefined) | / | 14% | / | 25µM* | / | 40%
c1ccc(CSc2ncnc3c2cnn3Cc2ccccc2)cc1 | -2 | 5µM* | 1% | 4% | 0% | 0%
